Screening results (PubChem)
An excerpt weighted towards active compounds, which were near 19% of everything screened.
HT1080-NT tox: qHTS for induction of synthetic lethality in tumor cells producing 2HG: qHTS for the HT-1080-NT fibrosarcoma cell line; Potency, µM (doses to about 46.1 µM), for the others: at the highest dose activity, negative = less viability, actives largely listed as cytotoxic; HT-1080-NT fibrosarcoma viability, CellTiter-Glo ATP luminescence, 48 h; AID 686970, 2013; 360,000 compounds, 1.6% hits;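 note: NT is the 2HG producing partner of a matched IDH1 knockdown line; potency is the fitted concentration of half-maximal effect; 0% = DMSO-treated cells and -100% = media-only wells without cells; nearly all actives have a fitted effect of over 55% in size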
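Compounds were tested in concentration-response format on HT-1080-NT cells for 48 hours at 37 degrees C. Cell viability came from CellTiter-Glo luminescence; curves were classified by r2, response magnitude and activity.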
IL1B secr inh: qHTS for Inhibitors of Inflammasome Signaling: IL-1-beta AlphaLISA Primary Screen. THP-1 LPS/ATP IL-1B secretion, AlphaLISA, 16 h; hits give low values. activity change, % at 57.5 µM. 360,000 compounds, 4.7% hits; in the data active = activity change below about -50%; inconclusive = mostly about -30% to -49%
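Secreted IL-1B measured by AlphaLISA bead assay after 16 h compound exposure of THP-1 cells; compounds (final up to 57.5 uM) added 1 h before LPS (250 ng/mL) and ATP (1.25 mM) stimulation; lower signal means less secretion.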
DT40 TDP1 CPT: qHTS for Inhibitors of human tyrosyl-DNA phosphodiesterase 1 (TDP1): qHTS in cells in presence of CPT; chicken DT40 Tdp1-/-;hTDP1 cells + 20 nM CPT, ATP luminescence, 48 h; Potency, µM (doses to about 46.2 µM), without a hit: at the highest dose activity change, negative = growth inhibition, usual class: inhibitors; 420,000 compounds, 12% hits; AID 686979, 2013; note: potency is the fitted concentration of half-maximal effect; nearly all actives have a fitted effect of over 55% in size
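Cell growth measured by CellTiter-Glo luminescence after a minimum 48 h, 37 C compound exposure with 20 nM CPT in Tdp1-knockout DT40 cells stably expressing hTDP1, seeded 400/well; qHTS titration format.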
HT1080 IDH1KD tx: qHTS for induction of synthetic lethality in tumor cells producing 2HG: qHTS for the HT-1080-IDH1KD cell line; AID 686971, 2013; 360,000 compounds, 2% hits; Potency, µM (doses to about 46.1 µM), for inactives: top-dose activity, negative = toxicity, most hits filed as cytotoxic; HT-1080 IDH1 knockdown viability, ATP luminescence, 48 h;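 note: potency is the fitted concentration of half-maximal effect; 0% = DMSO wells and -100% = cell-free medium wells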
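% activity derives from luminescence (CellTiter-Glo), normalised to DMSO and no-cell wells. HT-1080-IDH1KD cells, 750/well, had 48 h compound exposure at 37 °C.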
DT40 TDP1 no CPT: qHTS for Inhibitors of human tyrosyl-DNA phosphodiesterase 1 (TDP1): qHTS in cells in absence of CPT; DT40 Tdp1-/- hTDP1 cells, no CPT, ATP luminescence, 48 h; Potency, µM (titrated, usually from 46.2 µM), for inactives: at the top dose activity change, negative = growth inhibition, most hits filed as inhibitors; 420,000 compounds, 15% hits; AID 686978, 2013; note: potency is the fitted concentration of half-maximal effect; nearly all actives have a fitted effect of over 55% in size
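Chicken DT40 Tdp1-/- cells complemented with human TDP1, screened without camptothecin (DMSO vehicle only), 400 cells/well. Compounds pin-transferred, cells incubated at 37 °C for at least 48 hr. Growth read as ATP-dependent luminescence (CellTiter-Glo, 30 min at RT).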
Numbers without * were called inactive; i = inactive; u = inconclusive; x = not tested or not shown; [ ] = remark or other dose. Unless noted, calls come from the whole dose curve; as a rule, active = well fitted curve in the direction sought with a large enough effect; inconclusive = small, poorly fitted or top-dose-only effect, or another doubt; inactive = no such curve, though single readings can be large; an effect the other way counts as inactive or inconclusive. Unless noted, % is set by controls: 0 for no effect and ±100 for the full control effect.

SMILES	HT1080-NT tox	IL1B secr inh	DT40 TDP1 CPT	HT1080 IDH1KD tx	DT40 TDP1 no CPT
Cc1noc(C)c1-c1ccc2ncnc(NC3CC3)c2c1	x	x	u	x	20.6µM*
Cc1ccc(S(=O)(=O)Oc2cccc([N+](=O)[O-])c2)cc1	-16.3%	-18.8	10.3µM*	-18.4%	u
Cc1ccc(N(Cc2ccco2)C(=O)c2ccc(N3CCCCC3)c([N+](=O)[O-])c2)cc1	-9.6%	-22.5	20.6µM*	u	5.8µM*
Cc1c(Cl)cccc1NC(=O)NCc1ccncc1	-0.5%	0.0	12.9%	-3.7%	12.3%
CC[C@]12c3[nH]c4ccc(Cl)cc4c3CCN1C(=O)[C@@H](CC(=O)NCc1ccco1)C[C@@H]2C(=O)N1CCN(C(=O)c2ccco2)CC1	0.1%	10.0	16.4µM*	-1.7%	20.6µM*
COc1c2ccc(OCC/C(C)=C/C(=O)C=C(C)C)cc2nc2occc12	-1.4%	22.7	u	9.0%	u
O=[N+]([O-])c1ccc(-c2csc(N3CCCCCC3)n2)cc1	-5.5%	-11.5	12.3%	4.8%	6.4%
COc1cc(OC)c(C(=O)OCC(=O)NCCC2=CCCCC2)cc1OC	0.4%	3.5	-18.6%	7.4%	-20.3%
CCOC(=O)c1cc(-c2ccccc2)n(CC(=O)Nc2ccc(CC)cc2)c1C	x	x	8.2µM*	x	16.4µM*
COc1ccc(S(=O)(=O)N2CCCCC2)cc1NC(=O)Cc1sc(C)nc1-c1ccc(F)cc1	-2.5%	-14.3	u	-12.9%	u
CCOC(=O)c1oc2ccccc2c1NC(=O)c1ccco1	-1.3%	-24.6	u	0.8%	u
Cn1c(Cc2csc(N)n2)nnc1SCC(=O)NCc1ccccc1	u	-2.9	-28.5%	-27.0%	-11.9%
C[C@@H]1CCCCO[C@@H](CN(C)Cc2ccc(Cl)c(Cl)c2)[C@@H](C)CN([C@H](C)CO)C(=O)c2cc(NC(=O)Nc3ccccc3)ccc2O1	u	u	23.1µM*	u	20.6µM*
O/C(=C\c1nc2ccccc2nc1/C=C(\O)c1ccccc1)c1ccccc1	20.6µM*	-98.1*	u	u	u
COc1cc(NC(=O)Cn2ncc(Cl)c(Cl)c2=O)c(C)cc1[N+](=O)[O-]	7.31µM*	-95.2*	2.91µM*	2.59µM*	4.61µM*
Nc1c(C(=O)Nc2ccccc2)c2nc3ccccc3nc2n1-c1ccc(O)cc1	u	0.0	10.3µM*	u	2.06µM*
CC(=O)Nc1ccc(S(=O)(=O)N(Cc2ccccc2)c2ccccc2)cc1	-25.6%	24.0	-1.6%	u	u
Cc1nc(NCc2ccccn2)c2ccccc2n1	u	-9.4	13µM*	-11.4%	10.3µM*
COc1ccc(S(=O)(=O)N2CCCCC2)cc1NC(=O)Cc1cccs1	-0.6%	-4.3	0.1%	-3.8%	-3.2%
COc1ccc(C)cc1Nc1n[n+](-c2ccccc2)c(-c2c(OC)ccc3ccccc23)s1	u	-74.6*	5.8µM*	u	5.17µM*
O=C(Nc1ccc([N+](=O)[O-])cc1Br)c1cccnc1	15.0%	-12.5	-18.2%	17.7%	0.0%
COc1cc(OC)cc(C(=O)Nc2nnc3n2CCS3)c1	x	x	-11.9%	x	u
C=CC(=O)N1C/C(=C/c2ccccc2)C(=O)/C(=C\c2ccccc2)C1	-1.6%	-102.6*	0.731µM*	4.11µM*	0.731µM*
O=C(/C=C/c1ccco1)Nc1ccccc1N1CCCC1	-9.9%	-7.1	u	-7.7%	u
Cc1nc(Nc2ncc(C(=O)Nc3c(C)cccc3Cl)s2)cc(N2CCN(CCO)CC2)n1	x	x	2.11µM*	x	2.37µM*
SMILES	HT1080-NT tox	IL1B secr inh	DT40 TDP1 CPT	HT1080 IDH1KD tx	DT40 TDP1 no CPT
CCc1nc2c(OCCOc3ccccc3)cccn2c1N(C)C(=O)C1CC1	9.9%	-7.0	16.4µM*	8.9%	u
CNC[C@@H](Cc1ccccc1)NC[C@@H](CC1CCCCC1)NCCCc1ccccc1	u	-100.9*	8.2µM*	u	9.2µM*
COc1cc2c(cc1OC)C(C(=O)Nc1ccccc1N1CCN(C)CC1)C1c3ccccc3CCN1C2=O (stereo not given)	0.4%	u	u	13.1%	-21.4%
COC(=O)C(C)Sc1nnc2cc(C)c3cc(C)cc(C)c3n12 (stereo not given)	x	x	-18.5%	x	-28.3%
CCOc1cc(/C=N/N=C(N)N)ccc1OCc1ccc(Cl)cc1	u	-108.4*	14.6µM*	u	16.4µM*
CCOC(=O)CSC1=C(C#N)C(c2ccc(Cl)cc2)CC(=O)N1 (stereo not given)	-10.5%	-4.8	u	-4.8%	u
O=C(NCCC(=O)N(CCc1ccccc1)Cc1ccccc1)c1ccc(Br)cc1	-1.3%	-9.9	u	-12.1%	25.9µM*
COC(=O)Cn1c(=O)c2c(nc3n2CCCN3CCc2ccccc2)n(C)c1=O	-12.0%	10.6	-25.1%	-4.6%	u
CCOc1ccc2nc(NC(=O)Cn3c(C)csc3=O)sc2c1	2.1%	-9.1	-20.9%	4.5%	-12.3%
OC1(c2cccnc2)CCN(Cc2ccc3c(c2)CN(Cc2cc(F)cc(F)c2)CCO3)CC1	x	x	4.9%[9.04 µM]	x	u
Cc1ccc(S(=O)(=O)Nc2c(C)nn(C)c2C)cc1C	-2.3%	14.2	20.6µM*	-3.4%	13µM*
CCOC(=O)[C@@H]1[C@H]2COc3ccccc3[C@@H]2N2C(=O)N(c3ccc(Cl)cc3)C(=O)[C@@]12C	-0.4%	-11.3	-18.5%	-1.2%	-22.2%
NC(CCc1ccccc1)c1csc(Nc2ccc(C(=O)NCCO)cc2)n1 (stereo not given)	-10.6%	-15.1	u	-29.4%	23.1µM*
CCOC(=O)[C@]12CCCC=C1N(Cc1ccc(Cl)cc1Cl)C(=O)[C@H](CC(=O)NCCCOC)C2	-14.9%	-13.9	u	-28.9%	16.4µM*
CN(CC(=O)Nc1ccc(F)cc1)C(=O)c1ccncc1	10.2%	44.8	2.3%	10.5%	30.3%
Cc1noc(C)c1S(=O)(=O)NC(=O)C1(C)CCN1C(=O)CC(c1ccccc1)c1ccccc1 (stereo not given)	16.5%	0.5	9.2µM*	19.2%	20.6µM*
CCOC(=O)c1sc(-c2ccccc2)cc1N	10.9%	-1.7	4.5%	17.7%	-19.6%
